MCF10A rereplic = A quantitative high throughput screen for small molecules that induce DNA re-replication in MCF 10a normal breast cells; MCF 10A DNA re-replication, Hoechst nuclear intensity, 48 h; Potency, µM (highest dose often 46.1 µM), usual class: activators; hit rate 2.9% among 350,000; also: nearly all actives have a fitted effect of over 50% in size
KB-V1 MDR tox = qHTS assay for MDR1-selective chemotherapeutics: Primary screen using the drug-selected MDR subline cells KB-V1. KB-V1 MDR cells viability, CellTiter-Glo, 72 h. Potency, µM (titrated, usually from 46.1 µM), hits mostly cytotoxic. hit rate 3.4% among 400,000; also: nearly all actives have a fitted effect of over 60% in size
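Following 72 h at 37 degrees C with compound, KB-V1 cell viability was read by CellTiter-Glo luminescence, medium being phenol-red-free DMEM plus 10% FBS; concentration-response parameters came from normalized, curve-fitted qHTS data.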
Gal4-VP16 FLuc = VP16 counterscreen qHTS for inhibitors of ROR gamma transcriptional activity; Drosophila S2 Gal4-VP16 UAS-luciferase, luminescence, 20 h; Potency, µM (highest dose often 53.6 µM), usual class: inhibitors; hit rate 3.5% among 310,000;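 also: Gal4-VP16 expression switched on by copper sulfate through the metallothionein promoter; nearly all actives have a fitted effect of over 50% in size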
KB-3-1 tox = qHTS assay for MDR1-selective chemotherapeutics: Primary screen using the parental adenocarcinoma cell KB-3-1. AID 1347075, 2019. KB-3-1 viability, CellTiter-Glo ATP luminescence, 72 h. Potency, µM (top dose mostly 46.1 µM), actives largely listed as cytotoxic. hit rate 1.4% among 400,000; also: nearly all actives have a fitted effect of over 60% in size
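72 h, 37 °C compound treatment of KB-3-1 parental cells; CellTiter-Glo added, 10 min, luminescence read. Data corrected against DMSO-only plates and normalized before curve fitting.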
RORg inh = qHTS for inhibitors of ROR gamma transcriptional activity. hit rate 5.4% among 310,000. AID 2551, 2010. Potency, µM (doses to about 53.6 µM), actives largely listed as inhibitors. Drosophila S2 Gal4-RORgamma UAS-luciferase reporter, 20 h; also: nearly all actives have a fitted effect of over 60% in size
Target sequence (P51450 whole entry, looked up, the tested form may be a part): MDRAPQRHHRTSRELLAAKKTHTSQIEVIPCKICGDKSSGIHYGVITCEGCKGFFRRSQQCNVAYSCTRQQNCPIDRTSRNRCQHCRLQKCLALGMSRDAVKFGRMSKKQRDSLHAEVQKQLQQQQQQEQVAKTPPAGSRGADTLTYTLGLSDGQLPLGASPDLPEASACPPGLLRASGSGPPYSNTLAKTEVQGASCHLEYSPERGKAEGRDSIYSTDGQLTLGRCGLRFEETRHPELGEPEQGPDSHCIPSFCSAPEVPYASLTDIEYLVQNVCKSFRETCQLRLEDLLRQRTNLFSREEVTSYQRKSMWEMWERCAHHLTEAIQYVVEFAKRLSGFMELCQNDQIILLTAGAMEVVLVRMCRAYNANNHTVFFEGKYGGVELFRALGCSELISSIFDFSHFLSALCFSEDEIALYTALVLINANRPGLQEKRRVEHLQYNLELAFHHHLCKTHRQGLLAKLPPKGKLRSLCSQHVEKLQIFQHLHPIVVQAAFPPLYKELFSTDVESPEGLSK
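Read-out: Photinus luciferase luminescence; inhibitors lower reporter signal. Insect Schneider cells with Gal4-ROR gamma fusion under metallothionein promoter, UAS reporter; 700 uM final copper sulfate induction, 20 hr, ambient temperature.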
SW480 rerep = A quantitative high throughput screen for small molecules that induce DNA re-replication in SW480 colon adenocarcinoma cells; SW480 DNA re-replication, Hoechst DNA content imaging, 48 h; Potency, µM (doses to about 46.1 µM), most hits filed as activators; hit rate 1.8% among 340,000; also: nearly all actives have a fitted effect of over 55% in size
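Quantitative HTS format with DMSO vehicle controls; 48 hr drug incubation at 37 C, then 40 min Hoechst staining and scanning imager measurement at 405 nm excitation.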
Hits are given with their value; i = inactive; ? = inconclusive; nt = not tested or not shown; [ ] = dose if it differs, or a comment. A selection: hits, their analogues and other compounds. The true share with any hit is near 10%. Calls follow the shape of the dose curve; as a rule, active = well fitted curve in the direction sought with a large enough effect; inconclusive = small, poorly fitted or top-dose-only effect, or another doubt; inactive = no such curve, though single readings can be large; an effect the other way counts as inactive or inconclusive.

SMILES | MCF10A rereplic | KB-V1 MDR tox | Gal4-VP16 FLuc | KB-3-1 tox | RORg inh | SW480 rerep
Cc1ccc2nc(CN(C)C(=O)[C@H]3O[C@@H](n4ccc(N)nc4=O)[C@H](O)[C@@H]3O)[nH]c2c1 | nt | i | nt | i | nt | nt
N#Cc1ccc(-c2cccnc2)nc1SCC(=O)Nc1sc2c(c1C#N)CCC2 | i | i | ? | i | 12.6µM | i
CCC(Oc1ccc(Br)cc1Cl)C(=O)Nc1nnc(C2CC2)s1 (configuration not stated) | ? | nt | ? | nt | 12.6µM | i
COc1cccc(C(=O)NNC(=S)NC2CCCCC2)c1 | i | 23µM | ? | i | ? | i
COc1ccc(CCNC(=S)Nc2ccc(C(C)C)cc2)cc1 | ? | 23µM | ? | ? | 2.5µM | i
O=C(Oc1c(Cl)cc(Cl)c2cccnc12)c1ccco1 | 20.6µM | 2.06µM | ? | ? | 0.282µM | ?
CC(=O)N1CC(C(=O)Nc2ccc3c(c2)OCO3)Oc2ccccc21 (configuration not stated) | i | 21µM | nt | i | nt | i
CC(C)SCc1cc(N2CCCC2)nc(-c2ccccc2)n1 | i | i | i | i | 13µM | i
Cc1ccc(-n2c(-c3ccccc3)c[n+]3c2CCC3)cc1 | i | ? | ? | 3.7µM | ? | i
Cc1ccc(C)c(NC(=S)/C(=C(\[O-])c2ccc(Cl)s2)[n+]2ccccc2)c1 | 0.651µM | i | i | i | i | i
CCc1ccccc1N(C)C(=O)Cn1cnc2sc(C)c(S(=O)(=O)N3CCN(c4ncccn4)CC3)c2c1=O | nt | ? | nt | i | nt | nt
CC(C)n1ncc2c(C(=O)Nc3cccc(C#N)c3)cc(C3CC3)nc21 | 23.1µM | i | nt | ? | nt | i
CCn1c(C)nc2cc(-c3nnc(-c4c(-c5ccccc5)noc4C)o3)ccc21 | ? | ? | 5µM | ? | ? | i
COCCCNC(=O)CSc1nc2nc(C)c(Cc3ccccc3Cl)c(C)n2n1 | nt | i | nt | i | nt | nt
COc1ccc(CCCNC(=O)C2(C)Cc3c(-c4ccc(C(N)=O)cc4)ccnc3O2)cc1 (configuration not stated) | nt | i | nt | i | nt | nt
Nc1ccc(C(=O)N/N=C/c2sc(N3CCOCC3)nc2-c2ccccc2)cc1 | i | i | i | i | ? | i
CCOC(=O)c1c(NC(=O)CSc2nc3ccccc3[nH]2)sc2c1CC(C)(C)NC2(C)C | ? | i | nt | ? | nt | 16.4µM
COc1ccc2nc(NC(=O)c3ccccc3F)sc2c1 | i | i | ? | i | ? | i
COc1ccccc1-n1nc(-c2ccccc2)c2cnc3c(F)cc(F)cc3c21 | nt | i | nt | i | nt | nt
COc1ccccc1N=Nc1[nH]c2ccc(C)cc2c1O | i | i | i | i | i | i
O=C(CSC1=NNC(c2ccccn2)S1)Nc1ccccc1 (configuration not stated) | ? | i | 2.5µM | i | 1µM | 16µM
CCOC(=O)c1cnc(SC2CC(=O)N(c3cccc(OC)c3)C2=O)nc1N (configuration not stated) | i | i | ? | i | i | ?
Cc1ccc(S(=O)(=O)Nc2ccc3c(c2)OCCO3)cc1 | i | 23.1µM | i | ? | i | i
COc1ccc(C2C(C(=O)Nc3ccccc3)=C(C)Nc3nc(-c4ccc(Cl)cc4)nn32)cc1 (configuration not stated) | nt | i | nt | i | nt | nt
NC(=O)[C@@H]1CCCN1 | nt | nt | i | nt | i | nt
SMILES | MCF10A rereplic | KB-V1 MDR tox | Gal4-VP16 FLuc | KB-3-1 tox | RORg inh | SW480 rerep
CC(=O)c1ccc(NC(=S)NC(=O)/C=C/c2ccco2)cc1 | i | i | ? | i | i[1.91 µM] | i
Cc1ccc(-n2c(SCC(=O)c3c(N)n(C)c(=O)n(C)c3=O)nc3sc4c(c3c2=O)CCCC4)c(C)c1 | ? | 21µM | i | ? | i | i
Cn1c(SCC(=O)N2CCN(c3ccccc3)CC2)nnc1-c1cc2ccccc2o1 | i | i | i | 23µM | i | i
O=C(NC(=S)Nc1cccnc1)c1cc2ccccc2o1 | i | i | i | i | ? | ?
O=C(c1ccc(Br)s1)N1CCN(C/C=C/c2ccccc2)CC1 | i | 14.6µM | ? | i | i | i
CN(C)C(=O)c1ccc(NC(=O)c2cc(-c3ccco3)nc3ccccc23)cc1 | i | i | i | ? | i | i
Cc1ccccc1NC(=O)c1nnn(-c2ccc3c(c2)OCCO3)c1N | i | i | ? | i | 0.63µM | i
